Results as given in the supplement of paper PMC6522484.
± gives the standard deviation of the averaged measurements.

How the values were obtained:
DLD1 [1] = test: cell viability (CellTiter-Glo) relative to plate median (fraction of plate median); higher = more viable cells; details: 5 µM; treatment time 24 h; reporter: 7TFP
Summary of the method: (§1)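 Library compounds were added at a final concentration of 5 µM for 24 h to colorectal cancer cells stably transduced with a lentiviral TCF/Wnt firefly luciferase reporter. Reported values are firefly luciferase or CellTiterGlo luminescence, normalised per well to the plate median. Each value averages two independent replicates.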

HCT116 = test: as above; details: 5 µM; treatment time 24 h; reporter: TCF4/Wnt
Summary of the method: as §1

SW480 [2] = test: as above; details: 5 µM; treatment time 24 h; reporter: 7TFP
Summary of the method: as §1

DLD1 [3] = test: TCF/Wnt firefly luciferase reporter signal relative to plate median (fraction of plate median); higher = higher Wnt reporter signal; details: 5 µM; treatment time 24 h; reporter: 7TFP
Summary of the method: as §1

SW480 [4] = test: as above; details: 5 µM; treatment time 24 h; reporter: 7TFP
Summary of the method: as §1

SMILES | cell viability (DLD1 [1]) | cell viability (HCT116) | cell viability (SW480 [2]) | TCF/Wnt firefly luciferase reporter signal (DLD1 [3]) | TCF/Wnt firefly luciferase reporter signal (SW480 [4])
CC(=O)OCC(=O)[C@@]12OC(C)(C)O[C@@H]1C[C@H]1[C@@H]3C[C@H](F)C4=CC(=O)C=C[C@]4(C)[C@@]3(F)[C@@H](O)C[C@@]12C | 1.01 ± 0.023 | 1 ± 0.05 | 0.969 ± 0.044 | 1.03 ± 0.072 | 1.06 ± 0.093
CC[C@H](CC[C@@H](C)[C@H]1CC[C@H]2[C@@H]3CC=C4C[C@@H](O)CC[C@]4(C)[C@H]3CC[C@]12C)C(C)C [beta-SITOSTEROL] | 1.07 ± 0.13 | 1.03 ± 0.035 | 1.13 ± 0.014 | 0.872 ± 0.0028 | 1.02 ± 0.035
COc1ccc(-c2coc3cc(O)ccc3c2=O)c(OC)c1 | 0.989 ± 0.016 | 1.01 ± 0.067 | 1.04 ± 0.05 | 1.035 ± 0.0071 | 1.01 ± 0.064
COC(=O)C[C@H]1C2(C)CC34OC5(C)O[C@@]6([C@H](OC)C(OC(=O)C(C)C)[C@]7(C)C(/C(=C(/OC)C(C)C)C(=O)O[C@H]7c7ccoc7)[C@@]6(O5)[C@H](OC)[C@@]3(OC)C2OC(C)=O)[C@]14C (stereo not given in full) | 1.025 ± 0.0071 | 0.916 ± 0.013 | 0.9595 ± 0.00071 | 0.883 ± 0.065 | 0.903 ± 0.016
